Compounds without any hit were thinned out: in the full panel of roughly 83,000, 20% have a hit.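 The test compound was applied at a single concentration to cells in 96-well plates for 48 hours, and percent growth was recorded.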 Unmarked numbers belong to inactive results. Active and inactive are the calls of the source. Rule for the calls: active = growth percent below 10; inactive = the rest.

Among the data in PubChem BioAssay (NCI) are growth values, retold here.

Test systems include NCI-H23 lung; NCI-H322M lung; HOP-62 NSCLC; NCI-H460 lung; HOP-92 NSCLC; NCI-H522 lung; A549/ATCC NSCLC; 786-0 renal; COLO 205 colon; DU-145 prostate.
Test in all cases: NCI-60 one-dose screen, 48 h (100 = growth as untreated, 0 = no growth, -100 = all killed)
Holding throughout (details): 10 µM unless noted

As to `COc1cc(C(C)n2cc(-c3ccccc3)nn2)ccc1OC1CCCC1` (stereo not given), the growth was 45.4% with NCI-H23 lung; 78% with NCI-H322M lung; 52.7% with HOP-62 NSCLC; 74.1% with NCI-H460 lung; 54.7% with HOP-92 NSCLC; 51.2% in the test with NCI-H522 lung. The growth was 61.3% in the test on A549/ATCC NSCLC, 72.7% with 786-0 renal, 91.8% in the test with COLO 205 colon and 85.6% in the test with DU-145 prostate.

As for `O=c1oc2ccc(-c3ccc(F)cc3F)cc2c(=O)n1-c1cccc(C(F)(F)F)c1`, the growth was 1.75% (active) in the test on NCI-H23 lung; 4.41% (active) in the test on NCI-H322M lung; 3.5% (active) in the test with HOP-62 NSCLC; 4.14% (active) in the test on NCI-H460 lung; -26.6% (active) in the test on HOP-92 NSCLC; -10.7% (active) in the test on NCI-H522 lung. Further, the growth with A549/ATCC NSCLC is 7.26% (active); in the test with 786-0 renal, 0.874% (active); in the test on COLO 205 colon, 17.9%; in the test on DU-145 prostate it was 20.1%.

In the case of `O=C(/C=C/c1cccc(Cl)c1)OCc1ccc2cc1OCC#C/C=C\C#CCO2`, the growth in the test on NCI-H23 lung is 102%; in the test with NCI-H322M lung, 91.1%; with HOP-62 NSCLC it was 100%; with NCI-H460 lung, 104%; in the test with HOP-92 NSCLC, 150%; in the test on NCI-H522 lung, 83.2%. Further, the growth is 90.5% in the test on A549/ATCC NSCLC, 100% in the test with 786-0 renal, 106% with COLO 205 colon and 119% in the test with DU-145 prostate.

As to `CCOC(=O)c1cc2c(n1Cc1cc(OC)c(OC)c(OC)c1)-c1oncc1CCC2`, the growth in the test with NCI-H23 lung is 21.5%; with NCI-H322M lung, 50.7%; with HOP-62 NSCLC, 39.8%; in the test with NCI-H460 lung, 5.74% (active); in the test with HOP-92 NSCLC it was 129%; in the test on NCI-H522 lung it was 5.14% (active). In addition, the growth with A549/ATCC NSCLC is 26.7%; in the test on 786-0 renal, 39.5%; in the test on COLO 205 colon it was -39.9% (active); in the test with DU-145 prostate it was 13%.

For the compound `O=C(/C=C/c1ccccn1)c1ccc(OCc2nnc(-c3ccc(Cl)cc3)o2)cc1`, the growth in the test on NCI-H23 lung is 70%; in the test on NCI-H322M lung, 52.7%; in the test with HOP-62 NSCLC, 44.6%; in the test on NCI-H460 lung, 42.4%; in the test with HOP-92 NSCLC, 105%; in the test with NCI-H522 lung, 63.7%. For the same compound, the growth in the test with A549/ATCC NSCLC was 34.1%; with 786-0 renal, -49.9% (active); in the test with COLO 205 colon, -40.1% (active); in the test with DU-145 prostate, 23.8%.

Take `COc1ccc(/C=C/C(=O)c2c(C)nc3ccccc3c2/C=C/c2ccccc2)cc1O`: the growth in the test on NCI-H23 lung is 50.6%; with NCI-H322M lung, 42.3%; in the test with HOP-62 NSCLC it was 88.6%; with NCI-H460 lung, 22.8%; with HOP-92 NSCLC it was 65.6%; with NCI-H522 lung, 14.9%. Further, the growth in the test on A549/ATCC NSCLC was 39.5%; in the test with 786-0 renal, 99.4%; in the test on COLO 205 colon, 109%; in the test on DU-145 prostate, 45.7%.

For the compound `COc1ccc(C)c2sc(N(Cc3cccnc3)C(=O)c3ccc(C#N)cc3)nc12`, the growth was 7.42% (active) in the test with NCI-H23 lung; 6.37% (active) in the test with NCI-H322M lung; 7.67% (active) with HOP-62 NSCLC; -24.4% (active) in the test with NCI-H460 lung; -3.64% (active) in the test on HOP-92 NSCLC; -22.2% (active) in the test with NCI-H522 lung. Besides, the growth was 6.76% (active) in the test with A549/ATCC NSCLC, -12.2% (active) in the test on 786-0 renal, 1.84% (active) with COLO 205 colon and 17.3% in the test on DU-145 prostate.

Take `O=C1OC(c2ccccc2)(c2ccccc2)c2ccsc21`: the growth was 113% in the test on NCI-H23 lung; 90.7% in the test on NCI-H322M lung; 117% in the test on HOP-62 NSCLC; 98.8% with NCI-H460 lung; 87.1% in the test on HOP-92 NSCLC; 92.6% with NCI-H522 lung. Further, the growth is 101% with A549/ATCC NSCLC, 103% with 786-0 renal, 121% in the test with COLO 205 colon and 104% in the test on DU-145 prostate.

For `O=C1/C(=C/c2cccc(O)c2)COc2ccc(O)cc21`, the growth with NCI-H23 lung was 86.5%; in the test with NCI-H322M lung, 98.2%; with HOP-62 NSCLC it was 103%; in the test on NCI-H460 lung, 76.3%; in the test on HOP-92 NSCLC, 104%; in the test with NCI-H522 lung, 36.6%. Besides, the growth was 103% with A549/ATCC NSCLC, 82.1% with 786-0 renal, 102% in the test on COLO 205 colon and 80.5% in the test with DU-145 prostate.

Regarding `O=S(=O)(c1ccccc1)n1cc2c(c1-c1ccccc1)CCc1sc(Nc3ccccc3)nc1-2`, the growth with NCI-H23 lung was 92.8%; in the test with NCI-H322M lung it was 75.6%; in the test with HOP-62 NSCLC it was 112%; with NCI-H460 lung, 86.6%; with HOP-92 NSCLC it was 86.6%; with NCI-H522 lung it was 77.7%. The growth in the test with A549/ATCC NSCLC is 75.2%; in the test on 786-0 renal, 89.7%; with COLO 205 colon, 103%; in the test on DU-145 prostate, 90.1%.

Consider `CC1=C(C(=O)OCC2CCN(C(=O)OC(C)(C)C)CC2)[C@H](c2cccc(C#N)c2)C2=C(CC(C)(C)CC2=O)N1`, for which the growth in the test on NCI-H23 lung is 65.7%; in the test with NCI-H322M lung it was 68.4%; in the test on HOP-62 NSCLC, 70.3%; in the test with NCI-H460 lung, 12.8%; with HOP-92 NSCLC, 86.3%; with NCI-H522 lung, 8.74% (active). In addition, the growth in the test with A549/ATCC NSCLC was 46.1%; with 786-0 renal, 62.8%; with COLO 205 colon, 50.9%; in the test with DU-145 prostate, 52.5%.

On to `COc1cc(C2C(C#N)=C(N)OC3=C2C(=O)c2ccccc2C3=O)cc(OC)c1O` (stereo not given), for which the growth in the test with NCI-H23 lung was 32.5%; in the test with NCI-H322M lung, 47.7%; in the test on HOP-62 NSCLC, 34.2%; with NCI-H460 lung, 12.7%; in the test on HOP-92 NSCLC, 43.7%; in the test on NCI-H522 lung it was -10.1% (active). In addition, the growth with A549/ATCC NSCLC was 52.3%; in the test on 786-0 renal it was 35.4%; in the test on COLO 205 colon it was 44.6%; in the test on DU-145 prostate, 17.8%.

Take `CC(C)C[C@H](C(=O)N[C@@H](C)C(N)=O)N1CC=CCN(O)S1(=O)=O`: the growth with NCI-H23 lung was 110% [5 µM]; in the test with NCI-H322M lung it was 135% [5 µM]; in the test on HOP-62 NSCLC it was 102% [5 µM]; in the test with NCI-H460 lung, 112% [5 µM]; with HOP-92 NSCLC it was 116% [5 µM]; in the test on NCI-H522 lung it was 91.7% [5 µM]. Also, the growth with A549/ATCC NSCLC was 102% [5 µM]; with 786-0 renal it was 105% [5 µM]; in the test on COLO 205 colon it was 105% [5 µM]; in the test on DU-145 prostate, 128% [5 µM].
